# This is a sample that favours compounds with a hit; in the whole collection about 6.2% have one here.
# Luc counter – blocks Kinase-Glo luciferase, a counter-screen artifact | Q27757 | Potency, µM (titrated, usually from 38.3 µM), inactives show at the highest dose activity change, negative = inhibition, actives largely listed as inhibitors | AID 1379 | Kinase-Glo luciferase, ATP luminescence, 8 min | actives 0.28% (n = 200,000); note: nearly all actives have a fitted effect of over 60% in size
#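 Recombinant Kinase-Glo luciferase, 10 uM ATP (linear range), luciferin; imidazole pH 7.2 / KCl / MgCl2 / Tween / BSA buffer; 8 min RT; luminescence.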
# RORg inh – blocks mouse ROR gamma transcriptional activity; Potency, µM (series often up to 53.6 µM), without a hit: top-dose activity change, negative = inhibition, most hits filed as inhibitors; actives 5.4% (n = 310,000); Drosophila S2 Gal4-RORgamma UAS-luciferase reporter, 20 h; AID 2551; P51450; note: nearly all actives have a fitted effect of over 60% in size
# Target sequence (P51450 whole entry, looked up, the tested form may be a part): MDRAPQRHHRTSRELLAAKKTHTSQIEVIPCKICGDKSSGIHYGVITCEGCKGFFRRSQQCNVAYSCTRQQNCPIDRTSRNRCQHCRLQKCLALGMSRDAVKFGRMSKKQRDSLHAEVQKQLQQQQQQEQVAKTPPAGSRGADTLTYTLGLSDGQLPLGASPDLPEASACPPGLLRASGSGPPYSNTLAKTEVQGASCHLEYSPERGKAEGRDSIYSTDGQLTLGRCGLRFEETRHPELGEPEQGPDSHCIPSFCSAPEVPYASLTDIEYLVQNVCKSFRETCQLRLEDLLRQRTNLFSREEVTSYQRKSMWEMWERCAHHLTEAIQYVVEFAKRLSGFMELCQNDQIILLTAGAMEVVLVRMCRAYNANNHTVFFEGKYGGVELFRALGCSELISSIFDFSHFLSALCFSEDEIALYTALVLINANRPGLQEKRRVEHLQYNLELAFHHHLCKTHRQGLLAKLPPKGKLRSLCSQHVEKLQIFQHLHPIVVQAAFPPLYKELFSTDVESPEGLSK
#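 ROR gamma transcriptional activity was tracked as Gal4-UAS luciferase output in stably transfected Drosophila Schneider cells, with compound added 1 hr before 700 uM copper sulfate induction and a 20 hr ambient-temperature incubation.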
# VP16 counter – counter-screen for ROR gamma inhibitors: Gal4-VP16 reporter | Drosophila S2 Gal4-VP16 UAS-luciferase, luminescence, 20 h | Potency, µM (doses to about 53.6 µM), for inactives: at the top dose activity, negative = inhibition, usual class: inhibitors | actives 3.5% (n = 310,000) | AID 2546;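 note: Gal4-VP16 expression switched on by copper sulfate through the metallothionein promoter; nearly all actives have a fitted effect of over 50% in size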
# * = called active by the depositor; ? = inconclusive; · = no result given; ! = repeats disagree; [ ] = another dose, or the depositor's remark. Calls come from the whole dose curve; as a rule, active = well fitted curve in the direction sought with a large enough effect; inconclusive = small, poorly fitted or top-dose-only effect, or another doubt; inactive = no such curve, though single readings can be large; an effect the other way counts as inactive or inconclusive. % is set by controls: 0 for no effect and ±100 for the full control effect; potency is the fitted concentration of half-maximal effect.
SMILES,Luc counter,RORg inh,VP16 counter
CCCCCCC(C)n1[nH]c(=O)c2c(C)cc(=O)[nH]c21 (configuration not stated),-3%,7.1µM*,4µM*
COc1ccc(/C=N/NC(=O)c2ccoc2C)cc1COc1c(C)cccc1C,-8%,11µM*,?
CN1CCN(c2ncc3ncc(=O)n(C[C@H]4CCCO4)c3n2)CC1,·,-14%,1%
CC(C)(C)c1ccc(-c2n[nH]c(=S)n2/N=C/c2ccncc2)cc1,7%,?,14µM*
O=C(Cn1cc([N+](=O)[O-])cn1)N1CCc2ccccc2C1,6%,11%,-2%
Cc1ccccc1NC(=S)N(Cc1cccnc1)Cc1ccco1,1%,25%,?
Cc1cccc(NC(=O)Cn2c(/C=C/c3ccccc3)nc3ccccc32)c1,·,?,-7%
CCN(C(C)=O)N(CC)c1nc(Cl)nc(NC(C)C)n1,0%,-4%,-3%
CN(Cc1nccs1)C(=O)c1cc(COc2cccc3cnccc23)on1,·,-34%,13µM*
CCOc1ccc(C(=O)NC(=S)N(Cc2ccccc2)Cc2ccccc2)cc1,-2%,0.28µM*,0.79µM*
CC(NC(=O)CNC(=S)N(Cc1cccs1)C1CCCC1)c1ccccc1 (configuration not stated),3%,?,?
S=c1[nH]nc(Nc2ccccc2Cl)s1,4%,7.9µM*,0%
O=S(=O)(Nc1nc2ccc(Cl)cc2s1)c1cccs1,·,32%,?
Clc1ccc(-c2c[n+](Cc3ccc(Br)cc3)c3n2CCCCC3)cc1,·,?,11µM*
N#CCCN(C(=O)Nc1ccc(Cl)c(Cl)c1)c1ccccc1,1%,?,2%
CCOC(=O)C1=C(C)NC(=S)N(C(C)=O)C1c1ccc(OC)c(OC)c1 (configuration not stated),·,?,4%
CC(=O)N1CCOc2ccc(S(=O)(=O)Nc3cccc(C)n3)cc21,·,-3%,-5%
C/C(=N\NS(=O)(=O)c1ccccc1)c1cc(Cl)cc(Cl)c1O,3%,12%,-2%
COc1ccc(C)cc1NC(=O)CCCN1C(=S)NC(C)(C)CC1C (configuration not stated),0%,1µM*,4.5µM*
Cc1cccc(NC(=S)N/N=C(\c2ccccc2)C(C)C)c1,0%,4.5µM*,?
CCOC(=O)N1CCC(Nc2ncnc3c2cnn3-c2ccc(Cl)cc2)CC1,-3%,8.9µM*,8%
c1ccc(CCNc2nc(-c3ccncc3)nc3ccccc23)cc1,·,?,-11%
CC(C)NC(=O)c1cc(-c2ccc3c(c2)OCO3)on1,·,?,-25%
CCN(CC)CCn1c(=S)[nH]c2cc(Cl)ccc2c1=O,-2%,13µM*,?
Cc1ccc(NC(=S)NC2CCSc3ccccc32)cc1C (configuration not stated),·,3.5µM*,4µM*
SMILES,Luc counter,RORg inh,VP16 counter
COC(=O)c1ccccc1NC(=O)CC(=O)Nc1ccccc1C(=O)OC,·,17%,-5%
O=C(Nc1ccccc1C(=O)NC(Cc1ccc(O)cc1)C(=O)O)c1ccccc1 (configuration not stated),-1%,-14%,-14%
C[N+](C)(C)c1ncnc2c1ncn2[C@@H]1CCCCO1,0%[7.66 µM],·,·
Cc1cc(N/N=C/c2cccc([N+](=O)[O-])c2)nc(-n2nc(C)cc2C)n1,·,0.11µM*,1µM*
O=C(O)CSc1nnc(NC(=O)c2ccc3c(c2)OCO3)s1,-8%,13µM*,13µM*
Cc1cc(-n2cc(Br)c(=O)[nH]c2=O)nc(-c2ccccc2)n1,·,13%,-6%
COc1ccc2c(c1)C(C)=CC(C)(C)N2S(=O)(=O)c1ccc(C)cc1,-5%,-39%,1%
CCOC(=O)Cc1csc(NC(=S)NC(=O)c2cc(OC)cc(OC)c2)n1,0%,?,?
Cc1cccc(NC(=S)N/N=C2/CCCCc3ccccc32)c1,0%,2.8µM*,6.3µM*
CC(C)C(=O)NC(=S)Nc1ccc(CN2CCOCC2)cc1,-1%,?,-10%
Nc1c(C(=O)Nc2ccc(S(=O)(=O)N3CCCC3)cc2)sc2nc3cc4c(cc3cc12)CCC4,0%,-16%,-14%
COc1cc(NC(=S)NCCCN(C)C)c(OC)cc1NC(=O)c1ccco1,·,-3%,-3%
Cc1cc(C)c2nc(NCc3ccccc3O)sc2c1,·,32%,0%
c1ccc2sc(N3CCOCC3)nc2c1,-7%,4%,?
CCn1ccnc1CN(C)Cc1nc(-c2ccccc2)no1,3%,?,?
CCOC(=O)CCN1C(=O)[C@H]2[C@H]3[C@H](O)[C@H](O)C/C(=N/O[C@@H]4O[C@@H](COC(C)=O)[C@@H](OC(C)=O)[C@@H](OC(C)=O)[C@H]4OC(C)=O)[C@H]3CC[C@@H]2C1=O,·,-2%[10 µM],-7%[10 µM]

# Screens (PubChem BioAssay)
